# Screening results as filed in PubChem BioAssay.
# hcDAF-12 act = H. contortus DAF-12 activation, primary screen | HEK293 hcDAF-12 lit1-tk-luc reporter, luminescence; 0% DMSO, 100% Δ7-dafachronic acid | activation, % at 6.8 µM | 370,000 tested, 1.4% active | AID 652067;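 active = activation above the mean of all tested compounds plus 3 SD, cut at about 5.5% in these data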
# DAX1 inh-1 = blocks DAX1 repression of SF-1 activated StAR promoter. HEK293T StAR-luciferase reporter, SF-1/DAX-1 repression relief. inhibition, % at 6.8 µM. 370,000 tested, 1.1% active;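 active = inhibition above the mean over all tested compounds plus 3 SD, cut at about 3.6% in these data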;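 also: higher inhibition means more luminescence from relief of DAX-1 repression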
# ssDAF12 agonist = activates DAF-12 receptor from parasite S. stercoralis | HEK293 ssDAF-12/GRIP1 lit1-tk-luc reporter, luminescence; % of 3 µM dafachronic acid response | activation, % at 6.8 µM | 370,000 tested, 1% active;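 active = activation above the mean over all tested compounds plus 3 SD, cut at about 0.9% in these data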
# DAX1 inh-2 = inhibits human nuclear receptor DAX1 | P51843 | HEK293 Gal4-DAX1 luciferase reporter, luminescence | inhibition, % at 6.75 µM | 340,000 tested, 0.99% active | AID 504766;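 active = inhibition above the mean over all tested compounds plus 3 SD, cut at about 4.2% in these data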;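 also: inhibition shows as a rise in luminescence from relieved DAX1 repression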
# Target sequence (P51843 207-470 limits assumed): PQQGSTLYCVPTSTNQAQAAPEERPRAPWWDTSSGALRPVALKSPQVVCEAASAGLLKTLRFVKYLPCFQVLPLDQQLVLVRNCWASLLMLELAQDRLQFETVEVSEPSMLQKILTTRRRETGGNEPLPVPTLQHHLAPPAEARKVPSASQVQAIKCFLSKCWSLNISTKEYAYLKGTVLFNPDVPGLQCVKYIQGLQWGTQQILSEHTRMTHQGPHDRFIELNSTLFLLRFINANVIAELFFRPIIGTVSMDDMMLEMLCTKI
# hgDAF12 agonist = agonists of H. glycines DAF-12 nuclear receptor; 370,000 tested, 1.8% active; HEK293 GAL4-hgDAF12 UAS-luciferase reporter, agonist luminescence; normalized to butyrate control; activation, % at 6.8 µM; AID 687014;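 active = activation above a cutoff set at the mean of all screened compounds plus 3 SD, cut at about 10% in these data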
# A number is an active result; n = inactive; x = no result given. Most compounds without a hit are left out; they make up all but 4.1% or so of the library.
SMILES,hcDAF-12 act,DAX1 inh-1,ssDAF12 agonist,DAX1 inh-2,hgDAF12 agonist
CCOC(=O)c1cn(Cc2ccc(C)cc2)nn1,5.8,n,n,n,n
C/C(=N\NC(=O)c1cccs1)c1ccc2ccccc2c1,n,n,n,n,11
Cc1ccc(OCc2nn3c(C4CCCCC4)nnc3s2)cc1,n,n,n,x,n
Cc1ccc(SCC(=O)O/N=C(\N)c2cccc([N+](=O)[O-])c2)cc1,n,n,n,n,n
Cc1cccc(Nc2nc(-c3ccc(O)c(O)c3)cs2)n1,n,n,n,n,n
O=C(Nc1nc(-c2ccc(F)c(F)c2)cs1)c1ccc(OCC2CCCO2)cc1 (stereo unspecified),n,n,n,n,n
CC(=O)C1(C(=O)NC2CCCC2)CC(c2ccccn2)=NO1 (stereo unspecified),n,n,n,x,n
O=C(Nc1ccccc1)OC1CCCCc2cccnc21 (stereo unspecified),n,n,1.7,n,n
CCOC(=O)c1cc(-c2ccccc2)n(CCC(=O)O)c1C,n,n,n,4.4,n
CN(c1ccc(C(=O)NCCc2ccccc2)cc1)S(C)(=O)=O,n,4.4,n,n,n
Cc1ccc(N2C(=O)CC(NNC(=O)Cc3ccc(F)cc3)C2=O)cc1Cl (stereo unspecified),n,n,n,n,n
OCC1OC(n2cnc3c(NCCc4ccccc4)ncnc32)C(O)C1O (stereo unspecified),n,n,n,n,12.7
CCC(CC)CN1CCC(CN2C(=S)NC[C@@H]2CC(C)C)CC1,n,3.7,n,n,n
CCCCCCCCN1C(=O)N2Cc3cc(OC)ccc3C2CS1(=O)=O (stereo unspecified),n,n,n,x,n
CCNC(=S)N/N=C/c1cc(C)n(-c2ccc(Cl)cc2)c1C,n,n,n,n,11
Cc1cc(=O)oc2cc(NC(=O)c3ccccc3Cl)ccc12,n,n,n,n,13
CN(CC(=O)NCc1ccccc1Cl)S(=O)(=O)c1ccc2c(c1)n(C)c(=O)c(=O)n2C,5.6,n,n,n,n
CCC(C)NCC(=O)Nc1ccc(-c2nc3cc(NC(=O)CNC(C)CC)ccc3o2)cc1 (stereo unspecified),n,n,n,n,n
Nn1c(SCC(=O)NC2CCCC2)nnc1C(F)(F)F,n,n,n,5.3,n
O=C1c2ccccc2C(=O)N1CCOc1cccc(Br)c1,n,4.4,n,n,n
CC(=O)Nc1cccc2c1C(=O)N(c1ccc(C)cc1)C2=O,6.0,n,n,n,n
COc1ccc(-c2csc(C(NC(C)=O)c3ccccc3)n2)cc1 (stereo unspecified),n,n,n,x,n
CCN(Cc1nc(-c2cccc(Cl)c2)no1)CC1CCCO1 (stereo unspecified),n,n,n,n,n
CCNc1nc(N)c([N+](=O)[O-])c(Nc2cccc(Cl)c2)n1,n,x,n,x,n
COc1cccc(N2CCN(C(=O)CN3C(=O)NC4(CCCC4)C3=O)CC2)c1,n,n,n,n,n
SMILES,hcDAF-12 act,DAX1 inh-1,ssDAF12 agonist,DAX1 inh-2,hgDAF12 agonist
Cc1cccc(NC(=O)c2cccc([N+](=O)[O-])c2O)c1C,n,4.1,n,n,13
Cc1cc(C(=O)COC(=O)Cc2n[nH]c(=O)c3ccccc23)c(C)n1-c1cccc(C(F)(F)F)c1,n,n,n,n,n
COc1ccc(-c2cc(C(=O)Nc3cccc(Cl)c3)no2)cc1,n,n,n,4.2,n
Cc1ccc(OCCCC(=O)N(C)CC(=O)Nc2c(C)cccc2C)cc1,n,n,n,n,n
CCn1cc(C(=O)N2CCCC(C(=O)c3cccc(C(F)(F)F)c3)C2)cn1 (stereo unspecified),n,n,n,n,n
Cc1cccnc1NC(=S)Nc1ccc(Br)cc1Cl,n,n,n,6.7,12
Oc1ccc(Cl)cc1-c1cc(-c2ccccc2Cl)[nH]n1,6.1,n,n,5.6,n
Cn1c(Nc2ccc(F)cc2)nc2ccccc21,n,n,n,n,n
CCOC(=O)c1n[nH]c2ccccc12,n,n,n,n,n
Cc1ccc(C)c(NC(=O)Cn2nnc(-c3ccncc3)n2)c1,n,n,n,x,n
Cc1ccc(NC(=O)Cc2nnc(SCC(=O)NC3CCCC3)n2C)cc1,6.3,n,n,n,n
Cc1cc(C)cc(NC(=O)Nc2ccc3ccccc3n2)c1,n,n,n,n,n
COc1cccc(-c2csc(NC3OC(=O)c4c3ccc(OC)c4OC)n2)c1 (stereo unspecified),n,n,n,x,n
Cc1cccc(-c2noc(-c3ccno3)n2)c1,n,n,n,4.9,n
Oc1ccc(-c2csc(Nc3cccc4ccccc34)n2)cc1O,n,n,2.1,n,n
CCCn1nnc(NC(=O)c2cc(Br)ccc2OC)n1,n,n,1.1,n,n
Cc1ccc(Cl)cc1N1CCN(C(=O)C2CCC(=O)N(C3CCCCCC3)C2)CC1 (stereo unspecified),n,n,n,n,n
Cc1ccc(NC(=O)c2ccc3nc[nH]c3c2)cc1C,5.9,n,n,n,n
O=C(COC(=O)c1ccc(F)cc1)NCCc1ccc(F)cc1,n,n,n,n,n
CN(C)c1cccc(NC(=O)c2cccc3ccccc23)c1,6.5,n,1.2,n,n
CCOC(=O)C/C(C)=N\Nc1nc(-c2ccccc2)cs1,n,n,1.7,n,n
CSc1ccccc1NC(=O)Nc1ccccc1,n,n,n,n,n
O=C(NCCCn1ccnc1)c1cc(-c2cccc(O)c2)on1,n,n,n,4.7,n
O=C(NCc1ccccc1F)c1ccc2ccccc2n1,n,n,n,n,n
CC(C)=CC(=O)NCCc1ccccc1,n,n,n,n,11
SMILES,hcDAF-12 act,DAX1 inh-1,ssDAF12 agonist,DAX1 inh-2,hgDAF12 agonist
CC(C)(C)c1ccc(C(=O)Nc2ccc(F)cc2)s1,6.3,n,n,n,n
COC(=O)[C@]12C[C@H](CC(=O)NCc3ccc(C)o3)C(=O)N(CCC3=CCCCC3)C1=C[C@H](C(C)C)O[C@@H]2C1CC1,n,n,2.1,x,n
Fc1ccc(-c2nc3c4ccccc4ccn3c2Cc2ccsc2)cc1,n,n,1.1,x,n
Cc1cccc(C(=O)Nc2sc3c(c2C(=O)O)CCC3)c1,n,n,n,n,n
Cc1[nH]c2ccccc2c1/C=N/NC(=O)CCC(=O)NCc1ccccc1,n,n,n,n,n
Cc1ccnc(NS(=O)(=O)c2ccc(N3C(=O)Nc4ccccc4N3O)cc2)c1,n,n,n,n,n
O=C(CSc1nc2ncccc2[nH]1)NCc1ccccc1,n,n,n,4.7,n
COc1ccc(CNc2nc3ccccc3s2)cc1OC,n,n,n,n,n
O=[N+]([O-])c1cc(C=Nc2ccc3ccccc3c2)ccc1Br,n,n,1.2,n,n
C[C@H](O)[C@@H]1CN2CCc3c([nH]c4cccc(-c5ccc6c(c5)OCO6)c34)[C@@H]2C[C@@H]1N(C)C(=O)c1ccco1,n,n,n,x,n
CCOc1ccc2nc(NC(=O)Cn3c(C)csc3=O)sc2c1,n,n,n,n,n
CN(C)Cc1nnnn1-c1ccccc1,n,n,n,4.9,n
